The structures appear in SMILES notation. This is part of a sample that, as a whole, favours compounds with a hit. Of some 79,000 tested, about 15% had one in any assay. Values without a mark were called inactive. Calls of active or inactive are those of the source. No stated cut-off is given here; in the data, active means growth inhibition above about 70%; inactive means the rest.

One assay is described as follows: NCI Yeast Anticancer Drug Screen. Data for the rad50 strain (AID 155).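 Further: 0% = growth of vehicle-only cultures of the same strain.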 As to conditions: S. cerevisiae rad50 strain growth inhibition; at 50.0 µM; active compounds read high. In outline: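 Yeast carrying a defined DNA repair defect were exposed to test compounds, and growth was compared with vehicle-treated controls to give percent inhibition.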
As for `COc1ccc2[nH]c3c(c2c1)-c1ncncc1CC3`, the growth inhibition was 37.4%.

Regarding `CN(C)c1ccc(/C=C(/NC(=O)c2ccccc2)C(N)=O)cc1`, the growth inhibition is 13.9%.

For the compound `OC(C1COCO1)C1OCOC1C1COCO1` (stereo not given), the growth inhibition was 21.6%.

For the compound `C/C(=N/O)c1ccc(C(F)(F)F)cc1`, the growth inhibition was -5.25%.

With `O=C1c2ccccc2-c2nc3cc4ccccc4cc3nc21`, the growth inhibition is 20.1%.

For `CCOP(=O)(OCC)C(Cc1ccc(OC)c(OC)c1)N=C(c1ccccc1)c1ccccc1` (stereo not given), the growth inhibition was 4.8%.

With `CCOC(=O)N1CCN(c2c(N)nc(C)[nH]c2=O)CC1`, the growth inhibition was -49.6%.

As to `Cn1c(-c2ccc(Br)cc2)cc2[nH]c(=S)nc(N)c2c1=O`, the growth inhibition was -16.8%.

For the compound `Cc1ccc(C)c(NS(=O)(=O)c2ccc(Cl)c([N+](=O)[O-])c2)c1`, the growth inhibition is 97.1% (active).

In the case of `COC(=O)c1cccc(Cl)c1C(=O)c1ccc(C)cc1C`, the growth inhibition is -25%.

Consider `CNC(=O)n1c(N)nc(-c2ccccc2)c1-c1ccccc1`, for which the growth inhibition is 14.3%.

`Cc1ccc(C(C)C)c(O)c1NC(=S)N/N=C\c1cc(Cl)ccc1O`: the growth inhibition was -4.55%.

With `COc1cc(Br)c(C=Nc2cccc3cc(OC)c(OC)cc23)cc1OC`, the growth inhibition was -0.9%.

For `NNC(=O)CNC(=O)c1ccccc1`, the growth inhibition is 11.5%.

For the compound `O=S(=O)(O)C(Cc1nc2ccccc2[nH]1)S(=O)(=O)OCCC1S(=O)(=O)OCCOS1(=O)=O` (stereo not given), the growth inhibition was 0%.

As for `Cc1ncc([N+](=O)[O-])n1CCN(C)CCCCn1ccnc1[N+](=O)[O-]`, the growth inhibition was -0.3%.

As to `Cc1oc([N+](=O)[O-])cc1C(=O)O`, the growth inhibition is 10.5%.

As to `Cc1ccccc1C(=O)OCCBr`, the growth inhibition was 10.3%.

With `Cc1cccc(C(=O)NCCN(C)C)c1[N+](=O)[O-]`, the growth inhibition was 5.55%.

On to `NC(CO)C(=O)NCCS(=O)(=O)O` (stereo not given), for which the growth inhibition was -10.7%.

For the compound `CC(C)CCCC(C)C1CCC2C3C(=O)C=C4C=CCCC4(C)C3CCC12C` (stereo not given), the growth inhibition is 5.95%.

Regarding `CCOC1(COP(=O)(OCc2ccccc2)OCc2ccccc2)COC(COP(=O)(OCc2ccccc2)OCc2ccccc2)(OCC)CO1` (stereo not given), the growth inhibition is -30.1%.

`CCC[N+]1([O-])CCOCC1`: the growth inhibition is -8.2%.

Regarding `CC12CCC(=O)C=C1CCC1C2CCC2(C)C(C(=O)Cn3c(=O)[nH]cc(F)c3=O)CCC12` (stereo not given), the growth inhibition was 19.9%.

With `C=CCOCn1ccc(NC(=O)c2ccccc2)nc1=O`, the growth inhibition is -58%.

As to `O=C(O)c1ccc(N2C(=O)c3ccccc3C2=O)cc1`, the growth inhibition was -19.1%.

With `CCN(CC)CCC1(C(N)=O)Cc2ccccc2N(CC)c2ccccc21` (stereo not given), the growth inhibition was 13.6%.

As for `Cn1c(=O)c2c(nc3n(C)c(=O)c4ccccc4n23)n(C)c1=O`, the growth inhibition was 64.7%.

On to `C=CCOc1cc(=O)[nH]c2ccccc12`, for which the growth inhibition was -14.1%.

As to `CCCCCCOC(=O)/C=C1/OC(=O)c2ccccc21`, the growth inhibition was -12.2%.

Regarding `O=C1N(O)C2(C=CCCC2)/C(=N/O)C12CCCCC2` (stereo not given), the growth inhibition was -8.5%.

With `O=C1C=CC(c2ccccc2)(c2ccccc2)O1`, the growth inhibition is -32.7%.

As to `Nc1cc(C(F)(F)F)cc(C(F)(F)F)c1`, the growth inhibition is -6.2%.

For the compound `CC(O)(C(=O)c1ccccc1)c1ccccc1` (stereo not given), the growth inhibition was -16.4%.

As for `CCC(SC)C(=O)N(C)c1ccccc1` (stereo not given), the growth inhibition is -8.5%.

Consider `Cc1c(C)c2ccc(OCC(O)COC(C)C)c(C)c2oc1=O` (stereo not given), for which the growth inhibition is -10.7%.

Regarding `COc1ccc(COC(=O)Nc2cccc(Cl)c2)cc1OC`, the growth inhibition was -11.5%.

Take `CC(=O)/C(=C/c1ccco1)CC(=O)O`: the growth inhibition is -15.1%.

As for `CCOC(=O)c1c(C)c2c(n1C)CCC(CCC(C)=O)C2=O` (stereo not given), the growth inhibition is 5.6%.

Take `Cc1cn(CCCn2cnc3c(N)ncnc32)c(=O)[nH]c1=O`: the growth inhibition was -12.7%.

A short description of the next assay: NCI Yeast Anticancer Drug Screen. Data for the mec2-1 strain (AID 157). As to conditions: S. cerevisiae mec2-1 strain, at 50.0 µM, active compounds read high. In outline: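 Strain: mec2-1 (DNA repair/cell cycle alteration). Compound exposure, then growth measured; inhibition expressed relative to vehicle.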
For the compound `COc1ccc2[nH]c3c(c2c1)-c1ncncc1CC3`, the growth inhibition is -9.65%.

Take `CN(C)c1ccc(/C=C(/NC(=O)c2ccccc2)C(N)=O)cc1`: the growth inhibition was 4.55%.

Consider `OC(C1COCO1)C1OCOC1C1COCO1` (stereo not given), for which the growth inhibition was 9.45%.

For `C/C(=N/O)c1ccc(C(F)(F)F)cc1`, the growth inhibition was -15.6%.

Regarding `O=C1c2ccccc2-c2nc3cc4ccccc4cc3nc21`, the growth inhibition was 15.6%.

Regarding `CCOP(=O)(OCC)C(Cc1ccc(OC)c(OC)c1)N=C(c1ccccc1)c1ccccc1` (stereo not given), the growth inhibition was -5.7%.

As for `CCOC(=O)N1CCN(c2c(N)nc(C)[nH]c2=O)CC1`, the growth inhibition is -20.9%.

With `Cn1c(-c2ccc(Br)cc2)cc2[nH]c(=S)nc(N)c2c1=O`, the growth inhibition is -23.9%.

In the case of `Cc1ccc(C)c(NS(=O)(=O)c2ccc(Cl)c([N+](=O)[O-])c2)c1`, the growth inhibition was 98.2% (active).

With `COC(=O)c1cccc(Cl)c1C(=O)c1ccc(C)cc1C`, the growth inhibition is -8.3%.

Turning to `CNC(=O)n1c(N)nc(-c2ccccc2)c1-c1ccccc1`, the growth inhibition is 4.55%.

Regarding `Cc1ccc(C(C)C)c(O)c1NC(=S)N/N=C\c1cc(Cl)ccc1O`, the growth inhibition was 22.8%.

Regarding `COc1cc(Br)c(C=Nc2cccc3cc(OC)c(OC)cc23)cc1OC`, the growth inhibition is -14.3%.

With `NNC(=O)CNC(=O)c1ccccc1`, the growth inhibition is -14.6%.

`O=S(=O)(O)C(Cc1nc2ccccc2[nH]1)S(=O)(=O)OCCC1S(=O)(=O)OCCOS1(=O)=O` (stereo not given): the growth inhibition is -0.4%.

As for `Cc1ncc([N+](=O)[O-])n1CCN(C)CCCCn1ccnc1[N+](=O)[O-]`, the growth inhibition was -1.2%.

As for `Cc1oc([N+](=O)[O-])cc1C(=O)O`, the growth inhibition was 7.5%.

Turning to `Cc1ccccc1C(=O)OCCBr`, the growth inhibition was -6.2%.

Turning to `Cc1cccc(C(=O)NCCN(C)C)c1[N+](=O)[O-]`, the growth inhibition is -20.9%.

With `NC(CO)C(=O)NCCS(=O)(=O)O` (stereo not given), the growth inhibition is 9.6%.

For `CC(C)CCCC(C)C1CCC2C3C(=O)C=C4C=CCCC4(C)C3CCC12C` (stereo not given), the growth inhibition is 11.2%.

With `CCOC1(COP(=O)(OCc2ccccc2)OCc2ccccc2)COC(COP(=O)(OCc2ccccc2)OCc2ccccc2)(OCC)CO1` (stereo not given), the growth inhibition was -25.6%.

In the case of `CCC[N+]1([O-])CCOCC1`, the growth inhibition was -1.8%.

As for `CC12CCC(=O)C=C1CCC1C2CCC2(C)C(C(=O)Cn3c(=O)[nH]cc(F)c3=O)CCC12` (stereo not given), the growth inhibition was 1.85%.

`C=CCOCn1ccc(NC(=O)c2ccccc2)nc1=O`: the growth inhibition was -57.1%.

Turning to `O=C(O)c1ccc(N2C(=O)c3ccccc3C2=O)cc1`, the growth inhibition is 4.8%.

Regarding `CCN(CC)CCC1(C(N)=O)Cc2ccccc2N(CC)c2ccccc21` (stereo not given), the growth inhibition was 10.6%.

As for `Cn1c(=O)c2c(nc3n(C)c(=O)c4ccccc4n23)n(C)c1=O`, the growth inhibition is 32.8%.

Regarding `C=CCOc1cc(=O)[nH]c2ccccc12`, the growth inhibition was -4.4%.

In the case of `CCCCCCOC(=O)/C=C1/OC(=O)c2ccccc21`, the growth inhibition was -15.5%.

On to `O=C1N(O)C2(C=CCCC2)/C(=N/O)C12CCCCC2` (stereo not given), for which the growth inhibition was -2.3%.

As for `O=C1C=CC(c2ccccc2)(c2ccccc2)O1`, the growth inhibition is -10.8%.

As to `Nc1cc(C(F)(F)F)cc(C(F)(F)F)c1`, the growth inhibition was 1.6%.

Take `CC(O)(C(=O)c1ccccc1)c1ccccc1` (stereo not given): the growth inhibition was -25.1%.

As to `CCC(SC)C(=O)N(C)c1ccccc1` (stereo not given), the growth inhibition is -15.3%.

For `Cc1c(C)c2ccc(OCC(O)COC(C)C)c(C)c2oc1=O` (stereo not given), the growth inhibition was -5.5%.

Take `COc1ccc(COC(=O)Nc2cccc(Cl)c2)cc1OC`: the growth inhibition is 30%.

Take `CC(=O)/C(=C/c1ccco1)CC(=O)O`: the growth inhibition was -22.1%.

Consider `CCOC(=O)c1c(C)c2c(n1C)CCC(CCC(C)=O)C2=O` (stereo not given), for which the growth inhibition was 5.5%.

`Cc1cn(CCCn2cnc3c(N)ncnc32)c(=O)[nH]c1=O`: the growth inhibition was -31.6%.

These data come from PubChem BioAssay (NCI).
